What all share (parameters): scale not given: direction of the effect not stated beside the values
Test [1] has as its target Protein translocase subunit SecA (Escherichia coli (strain K12)) (UniProt P10408). Nature of the test: Assay to Identify E. coli SecA ATPase Inhibitors. The format is functional. Conditions: 30 µM.
Test [2] addresses T1, Ubiquitin-activating enzyme e1, putative (Leishmania donovani (strain BPK282A1)) (UniProt E9BSI1).
T1 sequence (whole entry): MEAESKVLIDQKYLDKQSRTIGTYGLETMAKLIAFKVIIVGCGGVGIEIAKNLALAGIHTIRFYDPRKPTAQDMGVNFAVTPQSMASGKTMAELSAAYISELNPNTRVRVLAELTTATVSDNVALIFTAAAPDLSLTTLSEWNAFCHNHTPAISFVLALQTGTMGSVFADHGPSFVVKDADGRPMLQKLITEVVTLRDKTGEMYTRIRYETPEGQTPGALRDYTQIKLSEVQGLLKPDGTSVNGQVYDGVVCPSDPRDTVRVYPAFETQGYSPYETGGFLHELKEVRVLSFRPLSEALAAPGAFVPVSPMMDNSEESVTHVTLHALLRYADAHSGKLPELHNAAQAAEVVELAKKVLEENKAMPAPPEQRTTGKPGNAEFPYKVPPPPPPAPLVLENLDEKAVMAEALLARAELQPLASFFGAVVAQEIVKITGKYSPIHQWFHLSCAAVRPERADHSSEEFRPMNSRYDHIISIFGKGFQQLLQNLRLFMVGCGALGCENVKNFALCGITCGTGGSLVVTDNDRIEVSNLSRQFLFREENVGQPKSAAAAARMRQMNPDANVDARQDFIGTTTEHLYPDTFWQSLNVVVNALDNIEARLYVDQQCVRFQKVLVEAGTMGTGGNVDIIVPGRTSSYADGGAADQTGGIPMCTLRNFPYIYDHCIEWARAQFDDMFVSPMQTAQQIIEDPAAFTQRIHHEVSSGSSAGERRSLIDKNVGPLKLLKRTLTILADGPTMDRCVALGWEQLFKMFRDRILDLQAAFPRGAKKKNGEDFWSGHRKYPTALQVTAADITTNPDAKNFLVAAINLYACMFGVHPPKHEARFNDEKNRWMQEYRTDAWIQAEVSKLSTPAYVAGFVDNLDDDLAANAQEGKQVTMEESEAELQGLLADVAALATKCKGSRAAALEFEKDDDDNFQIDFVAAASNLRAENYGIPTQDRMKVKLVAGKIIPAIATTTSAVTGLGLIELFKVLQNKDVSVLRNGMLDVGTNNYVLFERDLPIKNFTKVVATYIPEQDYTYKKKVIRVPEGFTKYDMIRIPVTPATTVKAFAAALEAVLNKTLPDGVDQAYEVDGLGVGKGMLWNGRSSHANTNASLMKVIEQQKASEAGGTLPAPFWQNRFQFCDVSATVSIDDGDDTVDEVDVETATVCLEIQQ
The test can be described thus: Leishmania donovani Ubiquitin Activating Enzyme (LdE1). It is filed as functional. Conditions: 30 µM.

In test [3] the target is AMP-activated protein kinase, AMPK (Homo sapiens) (UniProt P54646+O43741+P54619+Q9UGJ0+Q9Y478+Q13131+Q9UGI9). The test can be described thus: AMP-dependent Kinase enzyme assay. An in vitro enzyme assay that detects ADP turnover that is directly proportional to AMPK activity. This uses naive AMPK that is activated during the assay with MK-8722. The format is functional. Conditions: 30 µM.

The target in test [4] is Sialic acid-binding Ig-like lectin 9 (Homo sapiens) (UniProt Q9Y336). Nature of the test: Hs-Siglec9 ALPHAscreen SOP 20170721. Conditions: 10 µM. On the technique in general: Alpha assays give light when donor and acceptor beads are brought close together.
Test [5] has as its system Trypanosoma cruzi. The test can be described thus: Trypanosoma cruzi phosphomannomutase and mannose-1-phosphate guanylyltransferase assay. The format is functional. Conditions: 10 µM.
Test [6] has as its target T2, Arginase-2, mitochondrial (Homo sapiens) (UniProt P78540).
T2 sequence (whole entry): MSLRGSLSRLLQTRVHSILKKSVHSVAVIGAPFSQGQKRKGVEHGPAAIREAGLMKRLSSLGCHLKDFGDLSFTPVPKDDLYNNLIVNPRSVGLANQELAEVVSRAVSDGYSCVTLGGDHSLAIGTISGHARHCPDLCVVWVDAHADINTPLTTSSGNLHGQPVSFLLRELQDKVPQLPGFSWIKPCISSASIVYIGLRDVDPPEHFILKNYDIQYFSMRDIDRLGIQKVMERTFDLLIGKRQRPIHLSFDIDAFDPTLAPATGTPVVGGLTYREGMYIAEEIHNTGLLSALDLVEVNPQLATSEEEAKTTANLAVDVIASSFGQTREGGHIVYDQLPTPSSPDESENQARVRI
Nature of the test: in vitro enzyme assay to detect the production of urea directly proportional to the activity of Arginase II. Further: in the data most compounds retested in dose-response had high values. It is filed as functional. Conditions: 33.3 µM.

Test [7] deals with T3, Proteasome subunit beta (Trypanosoma cruzi) (UniProt O96673).
T3 sequence (whole entry): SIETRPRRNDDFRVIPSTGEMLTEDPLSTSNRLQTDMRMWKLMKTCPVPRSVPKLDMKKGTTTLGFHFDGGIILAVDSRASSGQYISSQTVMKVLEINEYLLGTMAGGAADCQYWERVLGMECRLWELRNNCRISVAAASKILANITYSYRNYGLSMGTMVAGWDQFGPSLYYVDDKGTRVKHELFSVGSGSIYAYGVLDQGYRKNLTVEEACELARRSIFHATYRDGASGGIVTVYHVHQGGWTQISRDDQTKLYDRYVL
Nature of the test: Trypanosoma cruzi proteasome chymotrypsin-like activity (TcProtChymo) assay. Further: in the data most compounds retested in dose-response had high values. It is filed as functional. Conditions: 9.37 µM.

The species named for test [8] is Homo sapiens. Nature of the test: To identify inhibition of the IFN signalling (Jak-Stat) pathway via expression of an eGFP reporter gene under the control of an IFN-stimulated response element (ISRE) containing MxA promoter. Conditions: 30 µM. The format is functional. For orientation: Reporter assays use an easily measured gene product as a stand-in for the process of interest.

For test [9], the target named is T4, Tyrosyl-tRNA synthetase, putative (Trypanosoma cruzi (strain CL Brener)) (UniProt Q4DSP6).
T4 sequence (whole entry): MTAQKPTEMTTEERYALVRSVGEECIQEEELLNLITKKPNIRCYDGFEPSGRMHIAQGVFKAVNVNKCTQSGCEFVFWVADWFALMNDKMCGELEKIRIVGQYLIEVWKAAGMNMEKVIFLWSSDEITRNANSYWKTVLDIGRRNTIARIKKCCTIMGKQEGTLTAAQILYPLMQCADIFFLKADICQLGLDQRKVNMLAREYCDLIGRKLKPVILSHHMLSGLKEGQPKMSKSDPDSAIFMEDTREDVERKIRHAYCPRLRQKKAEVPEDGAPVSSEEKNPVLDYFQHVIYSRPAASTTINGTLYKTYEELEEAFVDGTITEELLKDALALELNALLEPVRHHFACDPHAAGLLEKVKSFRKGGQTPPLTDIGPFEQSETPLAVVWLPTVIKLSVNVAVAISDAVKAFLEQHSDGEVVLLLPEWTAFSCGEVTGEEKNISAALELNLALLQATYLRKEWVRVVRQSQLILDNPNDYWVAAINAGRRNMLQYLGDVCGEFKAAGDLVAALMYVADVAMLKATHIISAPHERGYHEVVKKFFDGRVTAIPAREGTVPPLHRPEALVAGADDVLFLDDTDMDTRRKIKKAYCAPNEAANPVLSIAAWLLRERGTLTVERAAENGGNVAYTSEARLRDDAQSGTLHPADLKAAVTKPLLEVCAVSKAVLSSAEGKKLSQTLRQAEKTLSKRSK
The test can be described thus: Trypanosoma cruzi tyrosyl tRNA synthetase (TcYRS) _High Tyrosine SOP. Further: in the data most compounds retested in dose-response had high values. It is filed as functional. Conditions: 30 µM.

Test [10] has as its target T4, Tyrosyl-tRNA synthetase, putative (Trypanosoma cruzi (strain CL Brener)). Nature of the test: Trypanosoma cruzi tyrosyl tRNA synthetase (TcYRS) SOP. It is filed as functional. Conditions: 30 µM.
Test [11] deals with Chromo domain-containing protein 1 (Saccharomyces cerevisiae (strain ATCC 204508 / S288c) (Baker's yeast)) (UniProt P32657). Nature of the test: ScCHD-1 Enzyme Inhibition Assay. Further: in the data most compounds retested in dose-response had high values. It is filed as functional. Conditions: 30 µM.

SMILES strings stand for the structures. For some of these results: Potency and affinity values are given separately.

Sequence of Protein translocase subunit SecA (Escherichia coli (strain K12)) (P10408 whole entry): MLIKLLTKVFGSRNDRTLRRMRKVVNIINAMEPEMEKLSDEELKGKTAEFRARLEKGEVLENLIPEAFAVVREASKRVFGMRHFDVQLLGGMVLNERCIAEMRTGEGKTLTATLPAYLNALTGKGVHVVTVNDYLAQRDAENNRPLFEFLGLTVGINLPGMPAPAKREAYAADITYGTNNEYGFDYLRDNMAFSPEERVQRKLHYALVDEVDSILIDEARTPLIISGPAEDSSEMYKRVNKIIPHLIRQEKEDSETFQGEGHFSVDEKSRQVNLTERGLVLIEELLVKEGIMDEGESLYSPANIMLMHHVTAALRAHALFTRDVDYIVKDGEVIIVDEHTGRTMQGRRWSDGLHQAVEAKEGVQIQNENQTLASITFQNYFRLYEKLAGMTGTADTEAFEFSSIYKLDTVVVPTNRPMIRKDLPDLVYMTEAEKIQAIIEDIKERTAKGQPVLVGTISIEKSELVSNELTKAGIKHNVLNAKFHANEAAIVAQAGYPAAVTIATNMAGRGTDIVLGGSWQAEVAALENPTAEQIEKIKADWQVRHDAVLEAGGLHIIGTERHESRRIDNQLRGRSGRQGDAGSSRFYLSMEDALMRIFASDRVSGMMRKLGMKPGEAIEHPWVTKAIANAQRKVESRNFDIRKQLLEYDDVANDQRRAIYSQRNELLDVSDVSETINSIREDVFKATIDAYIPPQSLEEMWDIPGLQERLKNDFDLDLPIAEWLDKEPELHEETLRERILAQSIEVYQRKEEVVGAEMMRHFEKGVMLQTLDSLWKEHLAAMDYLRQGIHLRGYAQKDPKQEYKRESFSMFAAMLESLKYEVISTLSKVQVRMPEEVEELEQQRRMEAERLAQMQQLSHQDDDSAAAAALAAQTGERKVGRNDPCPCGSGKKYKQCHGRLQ
Sequence of Chromo domain-containing protein 1 (Saccharomyces cerevisiae (strain ATCC 204508 / S288c) (Baker's yeast)) (P32657 whole entry, the tested form may be a part): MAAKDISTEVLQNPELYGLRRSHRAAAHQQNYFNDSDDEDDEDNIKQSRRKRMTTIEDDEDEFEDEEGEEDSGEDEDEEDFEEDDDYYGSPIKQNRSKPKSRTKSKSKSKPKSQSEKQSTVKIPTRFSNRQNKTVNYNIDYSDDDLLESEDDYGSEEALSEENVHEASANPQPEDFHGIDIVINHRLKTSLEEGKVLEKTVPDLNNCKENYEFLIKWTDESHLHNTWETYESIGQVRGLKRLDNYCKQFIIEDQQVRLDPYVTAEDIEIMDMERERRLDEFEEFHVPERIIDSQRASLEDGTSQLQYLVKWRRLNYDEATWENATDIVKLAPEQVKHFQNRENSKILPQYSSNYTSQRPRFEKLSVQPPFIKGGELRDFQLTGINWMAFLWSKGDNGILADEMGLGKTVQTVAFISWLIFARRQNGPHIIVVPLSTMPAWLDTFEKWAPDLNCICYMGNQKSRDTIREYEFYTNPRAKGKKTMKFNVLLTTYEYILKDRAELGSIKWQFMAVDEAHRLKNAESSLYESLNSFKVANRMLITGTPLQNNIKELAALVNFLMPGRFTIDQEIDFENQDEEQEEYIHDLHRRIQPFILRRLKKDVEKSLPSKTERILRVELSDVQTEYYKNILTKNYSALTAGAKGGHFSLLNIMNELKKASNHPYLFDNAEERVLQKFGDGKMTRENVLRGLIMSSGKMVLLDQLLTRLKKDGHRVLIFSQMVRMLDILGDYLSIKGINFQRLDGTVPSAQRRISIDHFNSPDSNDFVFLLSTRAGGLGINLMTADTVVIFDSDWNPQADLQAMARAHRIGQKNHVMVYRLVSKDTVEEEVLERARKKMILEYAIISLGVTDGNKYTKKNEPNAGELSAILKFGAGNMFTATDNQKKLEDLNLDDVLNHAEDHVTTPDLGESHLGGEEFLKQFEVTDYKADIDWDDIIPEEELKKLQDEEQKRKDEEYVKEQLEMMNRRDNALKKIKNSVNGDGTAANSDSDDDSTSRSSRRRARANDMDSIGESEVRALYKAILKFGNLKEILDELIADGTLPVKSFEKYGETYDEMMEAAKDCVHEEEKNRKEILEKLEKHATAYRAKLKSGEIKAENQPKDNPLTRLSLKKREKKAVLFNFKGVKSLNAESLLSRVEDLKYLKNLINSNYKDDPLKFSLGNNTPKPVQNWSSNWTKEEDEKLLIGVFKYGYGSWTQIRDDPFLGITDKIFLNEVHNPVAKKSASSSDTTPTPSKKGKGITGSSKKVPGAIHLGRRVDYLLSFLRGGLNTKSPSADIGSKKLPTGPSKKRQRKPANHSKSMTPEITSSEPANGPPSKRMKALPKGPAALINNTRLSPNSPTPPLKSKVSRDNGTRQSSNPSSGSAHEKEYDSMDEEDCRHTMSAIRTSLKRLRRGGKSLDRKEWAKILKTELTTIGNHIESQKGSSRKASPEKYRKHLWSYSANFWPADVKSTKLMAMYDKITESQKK
Sequence of Sialic acid-binding Ig-like lectin 9 (Homo sapiens) (Q9Y336 whole entry): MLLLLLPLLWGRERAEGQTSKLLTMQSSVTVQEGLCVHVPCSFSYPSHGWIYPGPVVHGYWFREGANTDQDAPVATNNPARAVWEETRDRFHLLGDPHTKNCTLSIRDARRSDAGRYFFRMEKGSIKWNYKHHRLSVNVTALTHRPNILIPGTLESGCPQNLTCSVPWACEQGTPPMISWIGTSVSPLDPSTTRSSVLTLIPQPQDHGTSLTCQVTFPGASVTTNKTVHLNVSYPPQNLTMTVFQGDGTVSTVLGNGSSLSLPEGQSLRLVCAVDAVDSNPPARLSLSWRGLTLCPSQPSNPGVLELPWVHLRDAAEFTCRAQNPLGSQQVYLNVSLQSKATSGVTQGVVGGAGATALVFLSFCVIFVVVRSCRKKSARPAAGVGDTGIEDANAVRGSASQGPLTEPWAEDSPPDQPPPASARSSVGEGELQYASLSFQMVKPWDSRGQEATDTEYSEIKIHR

For `Cc1n[nH]c(C2CN(C(=O)c3ccco3)CCO2)n1` (stereo not drawn), the Percent Effect was -4.76% in test [1]; 2.63% in test [2]; 7.87% in test [3]; 3.79% in [4]; 1.07% in test [5]; 0% in test [6]. The Percent Effect is 4.51% in test [7]; 25.8% in [8]; 6.38% in [9]; 7.79% in test [10]; -0.969% in [11].
As to `COCC1CN(Cc2ccncc2)Cc2nnn(CC3CC3)c21` (stereo not drawn), the Percent Effect in test [1] is -1.08%; in [2], 0%; in [3] it was 2.57%; in test [4] it was 2.54%; in test [5], 0.688%; in test [6] it was -1.38%. Further, the Percent Effect was 1.33% in test [7]; -3.55% in test [8]; 0% in [9]; -1.24% in test [10]; 3.24% in test [11].
Take `Cc1nc(COCc2cnc3n2CCN(C2CCC2)C3C)cs1` (stereo not drawn): the Percent Effect in test [1] is -2.77%; in [2] it was 5.33%; in test [3], -2.96%; in [4], 12.2%; in test [5], 5.21%; in [6], -57.2%. Moreover, the Percent Effect in test [7] is 10.8%; in test [8], -7.58%; in [9], 3.12%; in test [10] it was 7.5%; in test [11], -6.66%.
As for `Cc1nc(CN(C)C2CCN(CC(=O)NC3CCOCC3)C2)no1` (stereo not drawn), the Percent Effect is -1.63% in test [1]; 16.2% in test [2]; -9.99% in test [3]; 0.0133% in test [4]; -0.836% in test [5]; -3.14% in test [6]. The Percent Effect in [7] was 11.1%; in test [8] it was 11.9%; in [9], 5.94%; in [10], 18.3%; in [11], -5.55%.
For `CN(C)CC1CN(c2ncnc3[nH]ccc23)CCO1` (stereo not drawn), the Percent Effect was -5.15% in [1]; 16.5% in test [2]; 22% in [3]; 2.27% in test [4]; 0.103% in test [5]; -1.94% in test [6]. Also, the Percent Effect is 13.9% in test [7]; 28.5% in test [8]; 7.29% in test [9]; 15.2% in test [10]; -33% in test [11].
With `CCC(C)NC(=O)Cc1c(C)nc2c(c1C)c(=O)[nH]n2C` (stereo not drawn), the Percent Effect in test [1] was 0.22%; in test [2], 13%; in test [3] it was 1.2%; in [4], 14%; in test [5], 3.44%; in test [6], 1.38%. In addition, the Percent Effect in test [7] is 7.32%; in [8], -10.2%; in test [9] it was 2.15%; in test [10], 16.1%; in test [11], -1.16%.
As to `N#Cc1cccc(CN2CC[C@@H]3[C@@H]2CC(=O)N3Cc2cccnc2)c1`, the Percent Effect in test [1] is -2.43%; in [2], 16%; in [3], 12.4%; in [4] it was 1.95%; in [5], -4.72%; in [6] it was -1.17%. The Percent Effect was 13.7% in [7]; -10.2% in test [8]; 3.19% in test [9]; 11.5% in [10]; -1.86% in test [11].
Turning to `COc1nn(C)c2c1CCCN(C(=O)c1cc[nH]n1)C2`, the Percent Effect in test [1] was -5.44%; in test [2] it was -5.41%; in [3], 5.53%; in [4] it was 2.19%; in test [5], -4.4%; in test [6], -0.319%. Further, the Percent Effect in test [7] was 22.3%; in [8], -1.16%; in test [9], -11.9%; in [10], -12.8%; in [11], 6.55%.

Values taken from ChEMBL document CHEMBL3988442, “University of Dundee, Small-Polar-MMV Screening Library” (2021).
